A short description of test [1]: NCI Yeast Anticancer Drug Screen. Data for the rad50 strain (AID 155).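 Further: 0% = growth of vehicle-only cultures of the same strain.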 The following applies: S. cerevisiae rad50 strain growth inhibition; at 50.0 µM; active compounds read high. The gist of the method: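 Cells are treated with compound, grown, and their growth is then scored against vehicle-only cultures of the same repair-deficient yeast strain.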
Test [2] is described as follows: NCI Yeast Anticancer Drug Screen. Data for the mec2-1 strain (AID 157). The following applies: S. cerevisiae mec2-1 strain, at 50.0 µM, active compounds read high. The gist of the method:
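Readout is yeast growth inhibition, normalised to vehicle-treated controls, in the mec2-1 strain exposed to compound.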

Test [3] is described as follows: NCI Yeast Anticancer Drug Screen. Data for the sgs1 mgt1 strain (AID 161).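 Further: 0% = growth of cultures given vehicle only.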 As to conditions: S. cerevisiae sgs1 mgt1 strain, at 50.0 µM, active compounds read high. The gist of the method:
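This yeast growth screen uses a strain with defined DNA-repair lesions; compound-treated growth is compared with vehicle-treated growth.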

Test [4] can be described thus: NCI Yeast Anticancer Drug Screen. Data for the cln2 rad14 strain (AID 165).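 Further: 0% = growth equal to vehicle treated cultures.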 The following applies: S. cerevisiae cln2 rad14 strain, at 50.0 µM, active compounds read high. The gist of the method:
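Relative to vehicle controls, growth inhibition of compound-treated cln2 rad14 yeast was recorded.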

Test [5] is described as follows: NCI Yeast Anticancer Drug Screen. Data for the bub3 strain (AID 167). The following applies: S. cerevisiae bub3 mutant strain, at 50.0 µM, active compounds read high. In short, it runs like this: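 Part of a panel of yeast mutants defective in DNA damage repair or cell cycle regulation. Each strain is grown with compound, and inhibition is calculated relative to solvent-treated cultures.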

Test [6] can be described thus: NCI Yeast Anticancer Drug Screen. Data for the mlh1 rad18 strain (AID 175). As to conditions: S. cerevisiae mlh1 rad18 strain growth inhibition; at 50.0 µM; active compounds read high. The gist of the method: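 Test agents were incubated with a yeast strain of defined genotype (DNA damage repair defect). Inhibition of growth was derived by comparison with vehicle-exposed cultures.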

The panel holds about 79,000 compounds, 15% with a hit somewhere; the sample as a whole holds those more often. Values without a mark were called inactive. The source made the active and inactive calls. No stated cut-off is given here; in the data, active means growth inhibition above about 70%; inactive means the rest.

In the case of `COc1ccc(NC(=O)CCc2cc(-c3ccc(O)c(OC)c3)nc(NC#N)n2)cc1`, the growth inhibition in test [1] was -8.1%; in test [2], 9%; in test [3], -37%; in test [4], 6%; in test [5], 27.6%; in test [6], -28.9%.
As to `CC(C)(c1ccc(O)c([N+](=O)[O-])c1)c1ccc(O)c([N+](=O)[O-])c1`, the growth inhibition is -2.65% in test [1]; -2.75% in test [2]; -4.6% in test [3]; -26.4% in test [4]; -2.9% in test [5]; 7.2% in test [6].
Regarding `c1ccc(B2OC(c3ccccc3)=C(c3ccccc3)O2)cc1`, the growth inhibition in test [1] was 1.45%; in test [2], -0.25%; in test [3], 17.9%; in test [4], 11.8%; in test [5] it was -0.45%; in test [6], 13.3%.
With `O=C(Cl)c1cc(C(=O)Cl)cc(C(=O)Cl)c1`, the growth inhibition in test [1] is -28.6%; in test [2], -51.2%; in test [3], -24.2%; in test [4], 7.15%; in test [5] it was -28.4%; in test [6], -28.6%.
`O=C1CCc2ccccc2-c2ccccc21`: the growth inhibition is 17.9% in test [1]; 5% in test [2]; -12.1% in test [3]; -32% in test [4]; -5.3% in test [5]; 5.4% in test [6].
For `COc1ccc2c3c(c4ccccc4c2c1)C(=O)OC3=O`, the growth inhibition in test [1] is 27.8%; in test [2] it was 11.2%; in test [3] it was 16.7%; in test [4] it was 18.6%; in test [5], 21.8%; in test [6] it was 19.2%.
Turning to `NC(CCCO)C(=O)O` (stereo not given), the growth inhibition is -21.1% in test [1]; -6.7% in test [2]; -24.1% in test [3]; 8.6% in test [4]; -26.6% in test [5]; -26.1% in test [6].
Consider `O=C(COc1ccc(Cl)c(Cl)c1)NCc1ccc([N+](=O)[O-])cc1`, for which the growth inhibition in test [1] is 0.35%; in test [2], 28.2%; in test [3], 20.9%; in test [4] it was -10.7%; in test [5], 27.8%; in test [6], 22.9%.
As for `O=C(O)CC(Cc1ccccc1)C(=O)O` (stereo not given), the growth inhibition in test [1] was 1%; in test [2] it was -3.45%; in test [3] it was -26.1%; in test [4] it was -17.8%; in test [5], -31.9%; in test [6], 2.05%.
For the molecule `CCOC(=O)CC(C)C(Br)(C(=O)OCC)C(=O)OCC` (stereo not given), the growth inhibition in test [1] is 47.5%; in test [2] it was 93.5% (active); in test [3], 89.4% (active); in test [4], 20.5%; in test [5], 93.4% (active); in test [6], 95.4% (active).
On to `O=C(CC1=NC2NN(c3ccccc3)C(=O)C2=C1CC(=O)C(c1ccccc1)c1ccccc1)C(c1ccccc1)c1ccccc1` (stereo not given), for which the growth inhibition is 51.9% in test [1]; 17.9% in test [2]; 27.8% in test [3]; 32% in test [4]; 10.8% in test [5]; 48.5% in test [6].
As for `CCC(=O)SCC[N+](C)(C)C`, the growth inhibition in test [1] was 16.1%; in test [2], -30.8%; in test [3], 0.2%; in test [4], 8.8%; in test [5] it was 27.6%; in test [6], 4.55%.
As for `Cc1ccc([N+](=O)[O-])cc1NC(=O)Nc1cccc(Cl)c1Cl`, the growth inhibition is 3.55% in test [1]; 2.95% in test [2]; 9.8% in test [3]; 9% in test [4]; 18.1% in test [5]; 11.1% in test [6].
In the case of `Cc1ccc(N2C(=O)c3ccccc3NC2(C)CCl)cc1` (stereo not given), the growth inhibition in test [1] is 4.55%; in test [2] it was -9.25%; in test [3], 10.9%; in test [4] it was -3.7%; in test [5], 33.1%; in test [6], 1.3%.
With `Cc1ccc(NC(=O)/C(CC(=O)c2c[n+](=O)c3ccccc3n2O)=N\NC(=O)C[n+]2ccccc2)cc1`, the growth inhibition is 14.1% in test [1]; -1.25% in test [2]; -1.75% in test [3]; 24.8% in test [4]; 20.3% in test [5]; -0.85% in test [6].
Consider `CCOC(=O)/C(=C(/N)C1OC(COC(c2ccccc2)(c2ccccc2)c2ccccc2)C2OC(C)(C)OC12)C1CC(=O)N(C)C1=O` (stereo not given), for which the growth inhibition in test [1] was -4.35%; in test [2], 16.1%; in test [3] it was 12.7%; in test [4] it was -27.8%; in test [5] it was -7.35%; in test [6] it was 41.5%.
As to `O=C1C=CC(=O)c2c(Cl)ccc(O)c21`, the growth inhibition is -16.9% in test [1]; -30.6% in test [2]; -20.4% in test [3]; 10.1% in test [4]; -20.2% in test [5]; -8.7% in test [6].
Take `O=C(O)CC(SSCc1ccccc1)C(=O)O` (stereo not given): the growth inhibition is 5.1% in test [1]; 16.6% in test [2]; -4.15% in test [3]; -12.2% in test [4]; 12.7% in test [5]; 20.8% in test [6].
Take `N#CCCc1c(-c2ccccc2)nc(N)[nH]c1=O`: the growth inhibition was 2.35% in test [1]; 0.85% in test [2]; 2.75% in test [3]; -38.4% in test [4]; -14.6% in test [5]; -9.75% in test [6].
`Cc1ccc2c(c1O)C(=O)c1ccccc1C2=O`: the growth inhibition in test [1] was 35%; in test [2] it was 13.1%; in test [3], -8.8%; in test [4] it was -16.9%; in test [5], 29.7%; in test [6], 46.5%.
